From PubChem BioAssay (NCATS)
A number with no mark means an inactive call. Results filed as inconclusive are left out. Entries that show only a call come without a potency. Calls of active or inactive are those of the source. The call rests on the fitted dose curve; in most records, active means well fitted curve in the direction sought with a large enough effect; inconclusive means small, poorly fitted or top-dose-only effect, or another doubt; inactive means no such curve, though single readings can be large; an effect the other way counts as inactive or inconclusive.

Assays:
[1] = qHTS for inhibitors of adenylyl cyclases using a fission yeast platform: a pilot screen against the NCATS LOPAC library (AID 1347410)
Summary of the method: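 Inhibition of GNAS-stimulated AC9 activity in S. pombe was inferred from derepression of a PKA-repressed fbp1-GFP reporter, measured as cytometric fluorescence after 18 h at 30C with compounds at up to 57 µM.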

[2] = molecular target: Protein phosphatase 1D (Homo sapiens) (UniProt O15297); assay: RapidFire Mass Spectrometry qHTS Assay for Modulators of WT P53-Induced Phosphatase 1 (WIP1) (AID 1347424);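 further: amount of dephosphorylated VEPPL-S-QETFS peptide product formed by WIP1; series mostly up to about 63 µM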
Protein phosphatase 1D (Homo sapiens), sequence (O15297 whole entry, looked up): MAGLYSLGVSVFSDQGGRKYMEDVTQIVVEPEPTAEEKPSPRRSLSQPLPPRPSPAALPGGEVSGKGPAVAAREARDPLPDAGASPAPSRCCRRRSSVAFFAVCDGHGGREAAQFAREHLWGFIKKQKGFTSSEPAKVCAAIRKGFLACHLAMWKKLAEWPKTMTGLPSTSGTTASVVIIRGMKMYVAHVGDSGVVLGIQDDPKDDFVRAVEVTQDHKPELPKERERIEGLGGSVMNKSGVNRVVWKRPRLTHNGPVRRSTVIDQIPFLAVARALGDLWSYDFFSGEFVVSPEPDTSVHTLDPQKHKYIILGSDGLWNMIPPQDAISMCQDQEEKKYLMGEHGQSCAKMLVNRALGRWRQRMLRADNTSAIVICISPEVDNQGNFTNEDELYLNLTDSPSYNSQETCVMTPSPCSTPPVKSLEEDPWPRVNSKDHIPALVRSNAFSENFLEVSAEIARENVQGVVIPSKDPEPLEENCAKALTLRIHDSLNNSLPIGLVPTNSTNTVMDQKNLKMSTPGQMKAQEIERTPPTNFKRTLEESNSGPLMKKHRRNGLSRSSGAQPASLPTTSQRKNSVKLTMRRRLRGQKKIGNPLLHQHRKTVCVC
Summary of the method: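 10 nM WIP1 + cpd, 1 h RT; + 2 uM VEPPL-pS-QETFS, 5 min RT; stop 0.5% formic acid; labelled product standard 1 uM; RapidFire MS. Buffer 50 mM Tris pH 7.5, 30 mM MgCl2, 1 mM TCEP.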

[3] = molecular target: Protein phosphatase 1D (Homo sapiens) (UniProt O15297); assay: Rhodamine-PBP qHTS Assay for Modulators of WT P53-Induced Phosphatase 1 (WIP1) (AID 1347425)
Summary of the method: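 The read-out is the change in Rhodamine-PBP fluorescence (f1 - f0, ex 525/em 598 nm) as Pi is released, read each minute for 11 min. Final reaction: 5 nM WIP1, 10 uM phosphopeptide VEPPL-pS-QETFS, 10 uM Rh-PBP, 50 mM Tris-HCl pH 7.5, 30 mM MgCl2. Compound was preincubated with enzyme for 1 hour at room temperature.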

[4] = Validation qHTS assay for inhibitors of Activation Induced Cytidine Deaminase (AID): UDG Counterscreen signal (AID 1347427)
Summary of the method: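 Counterscreen read of UDG activity (2 U/mL, 4/3x) in the FRET deamination format with AID (1 uM, 4/3x), DJC20/DJC23 substrates (250 nM, 4x), 4 h at room temperature. NaOH stop, fluorescence at 560 ex/665 em.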

[5] = molecular target: Single-stranded DNA cytosine deaminase (Homo sapiens) (UniProt Q9GZX7); assay: Validation qHTS assay for inhibitors of Activation Induced Cytidine Deaminase (AID): AID signal (AID 1347429)
Single-stranded DNA cytosine deaminase (Homo sapiens), sequence (Q9GZX7 whole entry, looked up): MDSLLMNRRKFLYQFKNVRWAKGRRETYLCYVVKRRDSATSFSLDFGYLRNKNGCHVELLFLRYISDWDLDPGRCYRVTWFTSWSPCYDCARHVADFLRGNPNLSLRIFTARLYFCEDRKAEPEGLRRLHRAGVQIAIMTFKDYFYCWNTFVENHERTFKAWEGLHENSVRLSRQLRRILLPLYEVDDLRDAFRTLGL
Summary of the method: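 AID and UDG were combined and compounds added at final up to 114 uM, then DJC20/DJC23 FRET substrate was added for 4 hr at room temperature. NaOH was then added for 30 min before fluorescence was read at 540/590 nm.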

[6] = Primary qHTS for inhibitors of La Crosse Virus (LACV) - induced cell death in SH-SY5Y cells (AID 1508616); further: potency means the concentration at half of the fitted maximal effect
Summary of the method: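 Luminescent ATP readout (ATPLite 1step, 5 min room temperature) measured rescue from LACV-induced death after 6 days of infection at 0.01 MOI; normalized to infected DMSO wells and uninfected DMSO wells.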

[7] = molecular target: Calcium and integrin-binding protein 1 (Homo sapiens) (UniProt Q99828); assay: Validation qHTS for Identification of Calcium Integrin Binding protein 1 (CIB1) Competitor (AID 1508618)
Calcium and integrin-binding protein 1 (Homo sapiens), sequence (Q99828 whole entry, looked up): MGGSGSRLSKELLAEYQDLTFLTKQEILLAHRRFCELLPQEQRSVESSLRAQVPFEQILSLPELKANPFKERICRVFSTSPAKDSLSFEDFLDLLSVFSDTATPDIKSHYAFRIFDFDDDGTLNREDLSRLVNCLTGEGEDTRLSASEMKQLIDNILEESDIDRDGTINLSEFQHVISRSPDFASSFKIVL
Summary of the method: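 CIB1-GST (1 uM final) incubated 15 min at room temperature with compounds (up to 114 uM), then FITC-labelled alphaIIb peptide (100 nM) added. FP read (Ex 480/Em 540) after 15 min, pH 7.4 buffer containing 5 mM CaCl2.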

[8] = molecular target: Calcium and integrin-binding protein 1 (Homo sapiens) (UniProt Q99828); assay: Primary qHTS for Identification of Calcium Integrin Binding Protein 1 (CIB1) Competitor (AID 1508620);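 further: GST tagged CIB1 binding a fluorescein labelled alphaIIb integrin peptide tracer; top concentration of the series differs between compounds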
Summary of the method: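 CIB1-GST (1 uM final) and compound incubated 15 min at room temperature before adding FITC-alphaIIb peptide tracer (100 nM final). Competition for binding read by fluorescence polarization (ex 480, em 540) after another 15 min at room temperature.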

CCN(CC)CC(=O)Nc1c(C)cccc1C
outcome [1]: inactive
Potency [2]: inactive
outcome [3]: inactive
outcome [4]: inactive
Potency [5]: inactive
Potency [6]: inactive
outcome [7]: inactive
Potency [8]: inactive

CCCCCCCC/C=C\CCCCCCCC(=O)NCc1ccc(O)c(OC)c1
outcome [1]: inactive
Potency [2]: inactive
outcome [3]: inactive
outcome [4]: inactive
Potency [5]: inactive
Potency [6]: inactive
outcome [7]: inactive
Potency [8]: inactive

Nc1ncn([C@@H]2O[C@H](CO)[C@@H](O)[C@H]2O)c(=O)n1
outcome [1]: inactive
Potency [2]: inactive
outcome [3]: inactive
outcome [4]: inactive
Potency [5]: inactive
Potency [6]: 1.12 µM (active)
outcome [7]: inactive
Potency [8]: inactive

NS(=O)(=O)c1cc2c(cc1Cl)NC(C1CC3C=CC1C3)NS2(=O)=O (stereo unspecified)
outcome [1]: inactive
Potency [2]: inactive
outcome [3]: inactive
outcome [4]: inactive
Potency [5]: inactive
Potency [6]: inactive
outcome [7]: inactive
Potency [8]: inactive

C(=C\c1ccccc1)/CN1CCN(C(c2ccccc2)c2ccccc2)CC1
outcome [1]: inactive
Potency [2]: inactive
outcome [3]: inactive
outcome [4]: inactive
Potency [5]: inactive
Potency [6]: inactive
outcome [7]: inactive
Potency [8]: inactive

CN(C)CCCN1c2ccccc2Sc2ccccc21
outcome [1]: inactive
Potency [2]: inactive
outcome [3]: inactive
outcome [4]: inactive
Potency [5]: inactive
Potency [6]: inactive
outcome [7]: inactive
Potency [8]: inactive

CCc1cccc(N(C)C(N)=Nc2cccc3ccccc23)c1
outcome [1]: inactive
Potency [2]: inactive
outcome [3]: inactive
outcome [4]: inactive
Potency [5]: inactive
Potency [6]: inactive
outcome [7]: inactive
Potency [8]: inactive

c1cc(CN2CCCCC2)cc(OCCCNc2nc3ccccc3s2)c1
outcome [1]: inactive
Potency [2]: inactive
outcome [3]: inactive
outcome [4]: inactive
Potency [5]: inactive
Potency [6]: inactive
outcome [7]: inactive
Potency [8]: inactive

CC(C(=O)O)c1ccc(CC2CCCC2=O)cc1 (stereo unspecified)
outcome [1]: inactive
Potency [2]: inactive
outcome [3]: inactive
outcome [4]: inactive
Potency [5]: inactive
Potency [6]: inactive
outcome [7]: inactive
Potency [8]: inactive

CN1CCN(C2=Nc3ccccc3Oc3ccc(Cl)cc32)CC1
outcome [1]: inactive
Potency [2]: inactive
outcome [3]: inactive
outcome [4]: inactive
Potency [5]: inactive
Potency [6]: inactive
outcome [7]: inactive
Potency [8]: inactive

CNC1(C)C2CCC(C2)C1(C)C (stereo unspecified)
outcome [1]: inactive
Potency [2]: inactive
outcome [3]: inactive
outcome [4]: inactive
Potency [5]: inactive
Potency [6]: inactive
outcome [7]: inactive
Potency [8]: inactive

CN(C)[C@@H]1C(=O)C(C(N)=O)=C(O)[C@@]2(O)C(=O)C3=C(O)c4c(O)ccc(Cl)c4[C@@H](O)[C@H]3C[C@@H]12
outcome [1]: inactive
Potency [2]: inactive
outcome [3]: inactive
outcome [4]: inactive
Potency [5]: inactive
Potency [6]: inactive
outcome [7]: inactive
Potency [8]: inactive

CC(=O)OC(C)C[N+](C)(C)C (stereo unspecified)
outcome [1]: inactive
Potency [2]: inactive
outcome [3]: inactive
outcome [4]: inactive
Potency [5]: inactive
Potency [6]: inactive
outcome [7]: inactive
Potency [8]: inactive

COCCOC(=O)C1=C(C)NC(C)=C(C(=O)OC(C)C)C1c1cccc([N+](=O)[O-])c1 (stereo unspecified)
outcome [1]: inactive
Potency [2]: inactive
outcome [3]: inactive
outcome [4]: inactive
Potency [5]: inactive
Potency [6]: inactive
outcome [7]: inactive
Potency [8]: inactive

CC(=O)[C@@]1(O)CC[C@H]2[C@@H]3CCC4=CC(=O)CC[C@]4(C)[C@H]3CC[C@@]21C
outcome [1]: inactive
Potency [2]: inactive
outcome [3]: inactive
outcome [4]: inactive
Potency [5]: inactive
Potency [6]: inactive
outcome [7]: inactive
Potency [8]: inactive

C[N+](C)(C)CCCCCCCCCC[N+](C)(C)C
outcome [1]: inactive
Potency [2]: inactive
outcome [3]: inactive
outcome [4]: inactive
Potency [5]: inactive
Potency [6]: inactive
outcome [7]: inactive
Potency [8]: inactive

CN1C(=O)CC[C@H]1c1cccnc1
outcome [1]: inactive
Potency [2]: inactive
outcome [3]: inactive
outcome [4]: inactive
Potency [5]: inactive
Potency [6]: inactive
outcome [7]: inactive
Potency [8]: inactive

COCCCC/C(=N\OCCN)c1ccc(C(F)(F)F)cc1
outcome [1]: inactive
Potency [2]: inactive
outcome [3]: inactive
outcome [4]: inactive
Potency [5]: inactive
Potency [6]: inactive
outcome [7]: inactive
Potency [8]: inactive

CC1=C(C)C(=O)C(CCCCC#CCCCC#CCO)=C(C)C1=O
outcome [1]: inactive
Potency [2]: inactive
outcome [3]: inactive
outcome [4]: inactive
Potency [5]: inactive
Potency [6]: inactive
outcome [7]: inactive
Potency [8]: inactive

CCOC(=O)c1cnc2c(cnn2CC)c1NN=C(C)C
outcome [1]: inactive
Potency [2]: inactive
outcome [3]: inactive
outcome [4]: inactive
Potency [5]: inactive
Potency [6]: inactive
outcome [7]: inactive
Potency [8]: inactive

NC(=O)c1cn(Cc2c(F)cccc2F)nn1
outcome [1]: inactive
Potency [2]: inactive
outcome [3]: inactive
outcome [4]: inactive
Potency [5]: inactive
Potency [6]: inactive
outcome [7]: inactive
Potency [8]: inactive

CC(C)NCC(O)c1cc(O)cc(O)c1 (stereo unspecified)
outcome [1]: inactive
Potency [2]: inactive
outcome [3]: inactive
outcome [4]: inactive
Potency [6]: inactive
outcome [7]: inactive

C[C@@H](O)[C@H]1C(=O)N2C(C(=O)O)=C(SCCN=CN)C[C@H]12
outcome [1]: inactive
Potency [2]: inactive
outcome [3]: inactive
outcome [4]: inactive
Potency [5]: inactive
Potency [6]: inactive
outcome [7]: inactive
Potency [8]: inactive

CCCCNc1ccc(C(=O)OCCN(C)C)cc1
outcome [1]: inactive
Potency [2]: inactive
outcome [3]: inactive
outcome [4]: inactive
Potency [5]: inactive
Potency [6]: inactive
outcome [7]: inactive
Potency [8]: inactive

CCN(CC)CCCN(c1ccccc1)C1Cc2ccccc2C1
outcome [1]: inactive
Potency [2]: inactive
outcome [3]: inactive
outcome [4]: inactive
Potency [6]: inactive
outcome [7]: inactive

Nc1c2c(nc3ccccc13)CCCC2O (stereo unspecified)
outcome [1]: inactive
Potency [2]: inactive
outcome [3]: inactive
outcome [4]: inactive
Potency [6]: inactive
outcome [7]: inactive

COc1cc(Cc2cnc(N)nc2N)cc(OC)c1OC
outcome [1]: inactive
Potency [2]: inactive
outcome [3]: inactive
outcome [4]: inactive
Potency [5]: inactive
Potency [6]: inactive
outcome [7]: inactive
Potency [8]: inactive

CC(C)NNC(=O)c1ccncc1
outcome [1]: inactive
Potency [2]: inactive
outcome [3]: inactive
outcome [4]: inactive
Potency [6]: inactive
outcome [7]: inactive

O=C(CCNNC(=O)c1ccncc1)NCc1ccccc1
outcome [1]: inactive
Potency [2]: inactive
outcome [3]: inactive
outcome [4]: inactive
Potency [5]: inactive
Potency [6]: inactive
outcome [7]: inactive
Potency [8]: inactive

CN1C[C@H](C(=O)N[C@]2(C)O[C@@]3(O)[C@@H]4CCCN4C(=O)[C@H](Cc4ccccc4)N3C2=O)C[C@@H]2c3cccc4[nH]cc(c34)C[C@H]21
outcome [1]: inactive
Potency [2]: inactive
outcome [3]: inactive
outcome [4]: inactive
Potency [5]: inactive
Potency [6]: inactive
Potency [8]: inactive

CC(C)(Oc1ccc(CCNC(=O)c2ccc(Cl)cc2)cc1)C(=O)O
outcome [1]: inactive
Potency [2]: inactive
outcome [3]: inactive
outcome [4]: inactive
Potency [6]: inactive
outcome [7]: inactive
Potency [8]: inactive

CC(N=C(NC#N)Nc1ccncc1)C(C)(C)C (stereo unspecified)
outcome [1]: inactive
Potency [2]: inactive
outcome [3]: inactive
outcome [4]: inactive
Potency [5]: inactive
Potency [6]: inactive
outcome [7]: inactive
Potency [8]: inactive
